Reference: PubChem BioAssay AID2242 (National Center for Advancing Translational Sciences (NCATS), 2010)
The whole screen tested about 200,000 compounds, of which about 720 (0.36%) were called active. Roughly 8% stayed inconclusive and do not appear here. Calls come from the whole dose curve; as a rule, active = well fitted activation curve with a large enough effect; inconclusive = small, poorly fitted or top-dose-only effect, or effect the other way, or another doubt; inactive = flat fitted curve, though single readings scatter. The list shows a part of the results.

Target: Lysosomal alpha-glucosidase (Homo sapiens) (UniProt P10253)
Test: qHTS Assay for Activators of Human alpha-Glucosidase as a Potential Chaperone Treatment of Pompe Disease; note: nearly all actives have a fitted effect of over 80% in size
Details: purified enzyme, 4-MU-alpha-glucoside fluorescence, 20 min; series mostly up to 76.9 µM
Source text: NIH Chemical Genomics Center [NCGC] NIH Molecular Libraries Probe Production centers Network [MLPCN] MLPCN Grant: 1R03MH084841-01 Assay Submitter (PI): Wei Zheng NCGC Assay Overview: Alpha-glucosidase is responsible for hydrolysis of terminal, non-reducing 1,4-linked alpha-D-glucose residues with release of alpha-D-glucose. It is a lysosomal hydrolase that is required for the degradation of a small percentage (1-3%) of cellular glycogen in human. Deficiency of this enzyme results in glycogen-storage disease type II (GSDII), also referred to as Pompe disease, an autosomal recessive disorder. Structurally normal glycogen is accumulated in lysosomes and cytoplasm in affected patients, primarily in muscle tissues. Excessive glycogen storage within lysosomes may interrupt normal functioning of other organelles and leads to cellular injury. In turn, this leads to enlargement and dysfunction of the entire organ involved (eg, cardiomyopathy and muscle weakness). It has reported that the improper folding and trafficking of alpha-glucosidase resulting from the genetic mutations may account for a significant number of Pompe patients. […] We optimized this alpha-glucosidase assay in 1536-well plate format for identifying the novel small molecule inhibitors with the structures other than the sugar analogs in order to develop the new pharmacological chaperones, but are also able to detect potential activators. In conjunction with assays against alpha-galactosidase (AID 1467), fluorogenic false positive compounds can be identified.
NCGC Assay Protocol Summary: This is a fluorogenic enzyme assay with 4-methylumbelliferyl-alpha-D-[…] as the substrate and human alpha-glucosidase as the enzyme preparation. Upon the hydrolysis of this fluorogenic substrate, the resulting product, 1. 4-methyllumbelliferone, can be excited at 365 nm and emits at 440 nm which can be detected by a standard fluorescence plate reader. Data were normalized to the controls for basal activity (without enzyme) and 100% activity (with enzyme). In the AC50 values were determined from concentration-response data modeled with the standard Hill equation. Assay buffer: 50 mM citric acid (titrated with potassium phosphate to pH 5.0), 0.005% Tween-20, pH 5.0. (pH 5.0 is an optimal condition for this enzyme assay) 1536-well assay protocol for the human alpha-glucosidase: (1) Add 2 ul/well of enzyme (4 nM final) (2) Add 23 nL compounds in DMSO solution. The final titration was 0.7 nM to 77 uM. (3) Add 1 ul of substrate (400 uM final) (4) Incubate at room temperature for 20 min. (5) Add 2 ul stop solution (1M NaOH and 1M Glycine mixture, pH 10) (6) Detect the assay plate in a ViewLux plate reader (PerkinElmer) with Ex=365 nm and Em=440nm. Keywords: Alpha-glucosidase, Pompe Disease, pharmacological chaperone, chaperone therapy, high throughput screening, alpha-glucosidase inhibitor, MLSMR, MLSCN, NIH Roadmap, qHTS and NCGC
Potency is the fitted concentration of half-maximal effect.

Potency, active:
O=C(O)c1cc2c(s1)-c1ccccc1OC2 31.6 µM
CCNc1nc(N)c(C(=C(C#N)C#N)c2ccccc2)s1 35.5 µM
CCOC(=O)c1cc2c(=O)n3ccccc3nc2n(CC2CCCO2)c1=NC(C)=O (stereo not drawn) 35.5 µM
Cc1cc(C)[n+](-c2ccc(F)cc2)c2[nH]c(=O)[nH]c(=O)c12 35.5 µM
Cc1cc2c(C)cc(=O)oc2c2c1NCCC2 35.5 µM
Cc1cc(NCCCCO)n2c(nc3ccccc32)c1C#N 35.5 µM
Cc1ccc(-c2cc(-c3ccccc3Cl)c(C#N)c(N)n2)o1 28.2 µM
CNc1nnc(-c2ccc(N(C)C)cc2)s1 35.5 µM
COCCn1c(N)c(C#N)c2nc3ccccc3nc21 35.5 µM
Cc1ccc2nc(-c3ccc(NS(=O)(=O)c4ccc(F)cc4)cc3)sc2c1 35.5 µM
CCOC(=O)c1cc(C(=O)OCC)c2ccccn2c1=O 35.5 µM
CCC(C)NC(=O)CCC(=O)Nc1ccc2nc(N3CCOCC3)cc(C)c2c1 (stereo not drawn) 35.5 µM
COCCNC(=O)c1c(N)n(-c2ccccc2)c2nc3ccccc3nc12 39.8 µM
Nc1ccccc1-c1nnc(-c2ccc(-c3ccccc3)cc2)o1 35.5 µM
CCCCN(CC)CCCNC(=O)c1cc2cc3ccc(OC)cc3nc2o1 31.6 µM
COC(=O)Cc1c(C)c2cc(Cl)c(OC(=O)c3ccco3)cc2oc1=O 28.2 µM
CCC(C)NC(=O)c1cc2cc3ccc(OC)cc3nc2s1 (stereo not drawn) 35.5 µM
Nc1cccc2nc3ccccc3cc12 28.2 µM
CCCc1cc(=O)oc2c(CN3CCCC3)c(O)c(Cl)cc12 35.5 µM
CC(=O)Oc1cc2oc(=O)cc(C)c2cc1OC(C)=O 31.6 µM
O=C(c1cc2c(s1)-c1ccccc1OC2)N1CCCC1 28.2 µM
Cc1cccc(N=c2oc3cc(O)ccc3cc2C(N)=O)c1 35.5 µM
CC(=O)Nc1nc2ccc(-c3nc4ccccc4o3)cc2s1 25.1 µM
Nc1c(C(=O)OCC2CCCO2)c2nc3ccccc3nc2n1C1CCCC1 (stereo not drawn) 39.8 µM
COc1cc2c(cc1OC)C(C)N(C(=O)c1cc3c(s1)-c1ccccc1OC3)CC2 (stereo not drawn) 39.8 µM
Cc1c(O)ccc2c3c(c(=O)oc12)CCC(C)C3 (stereo not drawn) 35.5 µM
COCCN(CCOC)C(=O)c1cc2c(=O)n3ccccc3nc2s1 35.5 µM
CC1CN(c2oc(-c3cccs3)nc2C#N)CC(C)O1 (stereo not drawn) 35.5 µM
CNc1nc(-c2ccccc2)cc(C)c1S(C)(=O)=O 28.2 µM
CN(C)CCNc1oc(/C=C/c2ccccc2)nc1C#N 35.5 µM
CCOC(=O)c1cc2c(=O)n3ccccc3nc2n(CCCOC)c1=NC(=O)C(C)(C)C 35.5 µM
c1coc(CNc2nc(N3CCCCC3)nc3ccccc23)c1 39.8 µM
CCN(CC)Cc1c(O)c(Cl)cc2c3c(c(=O)oc12)CCCC3 35.5 µM
COC(=O)Cc1c(C)c2ccc(O)c(CN3CCCC(C)C3)c2oc1=O (stereo not drawn) 35.5 µM
O=S1(=O)CCN2C=C(Cl)C=C(Cl)C2=N1 35.5 µM
COC(=O)c1cc2c(s1)-c1ccccc1OC2 35.5 µM
CCCCc1cc(=O)oc2c(CN(C)C)c(O)ccc12 35.5 µM
COc1ccccc1N=c1oc2cc(O)ccc2cc1C(N)=O 28.2 µM
COc1cccc(C2C(C#N)=C(C)NC3=C2C(=O)CC(C)(C)C3)c1 (stereo not drawn) 39.8 µM
COc1ccc(F)cc1CN1CCN(c2cc(C)nc3c4c(C)cc(C)nc4nn23)CC1 35.5 µM
COC(=O)c1cc2c(=O)n3ccccc3nc2n(C)c1=N 25.1 µM
COC(=O)C1=C(C)NC2=C(C(=O)CCC2)C1c1cccc(C)n1 (stereo not drawn) 28.2 µM
Cc1ccc(C)c(-n2c(=O)c(C#N)cc3c(=O)n4ccccc4nc32)c1 35.5 µM
CC(=O)Nc1nc2n(n1)C(c1ccc(Cl)cc1)C=C(C)N2 (stereo not drawn) 35.5 µM
CCCCc1c(C)c(C#N)c2[nH]c3ccccc3n2c1=O 22.4 µM
CN(C)c1c2ccccc2nc2c(F)c(F)c(F)c(F)c12 39.8 µM
Cc1c(O)c(CN2CCCC2)cc2c3c(c(=O)oc12)CCC3 39.8 µM
CCOC(=O)CC1C(=O)NCCN1C(=O)c1cc2c(=O)n3cccc(C)c3nc2s1 (stereo not drawn) 31.6 µM
COC(=O)C1=CN(Cc2cccs2)C=C(C(=O)OC)C1c1ccc(OC)cc1OC 35.5 µM
Nc1ccc(-c2nc3ccc(N)cc3[nH]2)cc1 39.8 µM
COc1ccc(C2C3=C(CCCC3=O)Nc3nc(-c4cc(OC)c(OC)c(OC)c4)nn32)cc1OC (stereo not drawn) 35.5 µM
CC(=O)c1ccc(-c2cccs2)s1 35.5 µM
O=Cc1cn(-c2ccccc2)nc1-c1cc2cc(O)ccc2oc1=O 35.5 µM
COC(=O)C1=CN(CC2CCCO2)C=C(C(=O)OC)C1c1ccccc1C(F)(F)F (stereo not drawn) 25.1 µM
Cc1csc2ncc(C(=O)Nc3ccon3)c(=O)n12 35.5 µM
CCOP(=O)(OCC)C(NC(=O)c1cccs1)C(F)(F)F (stereo not drawn) 31.6 µM
COc1cccc(C(=O)Nc2cc(-c3cn4cccnc4n3)ccc2C)c1 35.5 µM
CCCCCn1c(N)c(C#N)c2nc3ccccc3nc21 35.5 µM
CCOP(=O)(OCC)c1nc(/C=C/c2ccccc2)oc1NCc1ccccc1 35.5 µM
COCCn1c(-c2ccco2)nc2nc3ccccc3nc21 35.5 µM
CCCCn1c2nc3ccccc3nc2c2c(=O)n(-c3ccccc3)cnc21 35.5 µM
Cc1c(O)c(CN2CCCCC2)cc2c3c(c(=O)oc12)CCC3 35.5 µM
CCCCOc1ccccc1C1C(C(=O)OC)=CN(CC)C=C1C(=O)OC 35.5 µM
CCCCc1cc(=O)oc2c(CN(C)C)c(O)c(Cl)cc12 35.5 µM
Cc1ccc2nc3c(cc(C#N)c(=O)n3CCN3CCOCC3)c(=O)n2c1 28.2 µM
CCCCc1cc(=O)oc2cc(O)ccc12 35.5 µM
Cc1cc(=O)n2ccccc2c1C#N 35.5 µM
COC(=O)C1=CNC=C(C(=O)OC)C1c1ccccc1Cl 31.6 µM
CC1CN(C(=O)c2cc3c(=O)n4ccccc4nc3s2)CC(C)O1 (stereo not drawn) 35.5 µM
CN(C)CCCNS(=O)(=O)c1ccc(N2CCC(c3ccc(Cl)cc3)=N2)cc1 35.5 µM
CCCCn1c(NS(=O)(=O)c2ccc(C)cc2)c(S(=O)(=O)c2ccccc2)c2nc3ccccc3nc21 50.1 µM
CC1CCN(c2oc(-c3cccc4ccccc34)nc2C#N)CC1 25.1 µM
Cc1cc(C)c2c(n1)nn1c(NCCCN(C)C)cc(C)nc21 39.8 µM
COc1ccccc1C1CC(c2ccco2)=NN1c1ccccc1 (stereo not drawn) 31.6 µM
Cc1cc(=O)[nH]c2cc(O)ccc12 35.5 µM
COC(=O)C1=CN(C2CC2)C=C(C(=O)OC)C1c1ccccc1OC 35.5 µM
Cc1cc(=O)oc2cc(NS(=O)(=O)c3ccc(F)cc3)ccc12 35.5 µM
O=C(c1ccco1)N1CCN(C/C=C/c2ccccc2)CC1 17.8 µM
CC(=O)/C=C(\C)Nc1ccc(-c2cnc(-c3ccccc3)o2)cc1 39.8 µM
C=CCNc1oc(-c2cccc3ccccc23)nc1C#N 31.6 µM
C=CCn1c(N)c(S(=O)(=O)c2cccs2)c2nc3ccccc3nc21 35.5 µM
c1coc(-c2nc3nc4ccccc4nc3n2CC2CCCO2)c1 (stereo not drawn) 25.1 µM
COc1ccc2cc3cc(C(=O)NCc4cccnc4)oc3nc2c1 31.6 µM
CCCn1nc(C(=O)Oc2ccc3c(C)cc(=O)oc3c2)c2ccccc2c1=O 35.5 µM
CCN1CCn2c3c(c4cc(Cl)ccc42)CCCC31 (stereo not drawn) 31.6 µM
COC(=O)Cc1cc(=O)oc2cc(O)ccc12 35.5 µM
CCOC(=O)c1sc2c(c1C)C(c1cccs1)C1=C(CCCC1=O)N2 (stereo not drawn) 25.1 µM
CCc1nnc(NC(=O)CSc2nc(C)c3c(c2C#N)CCCC3)s1 35.5 µM
CCc1ccc(S(=O)(=O)c2nnn3c2nc(NCCNC(C)=O)c2ccccc23)cc1 31.6 µM
Cc1ccc2nc3c(cc(C#N)c(=O)n3-c3nccs3)c(=O)n2c1 35.5 µM
Cc1ccc2nc3c(cc(C#N)c(=O)n3CC3CCCO3)c(=O)n2c1 (stereo not drawn) 3.98 µM
CC(=O)c1cc2cc(O)ccc2o1 35.5 µM
O=c1c2ccccc2[nH]c2ccc(F)cc12 31.6 µM
COCCNc1cc(C)nc2c3c(C)cc(C)nc3nn12 35.5 µM
CCN(CC)c1cc(C)c2cc(NC(=O)CNC(C)=O)ccc2n1 35.5 µM
CCn1cc(C2C(C(=O)Nc3ccc(Br)cn3)=C(C)NC3=C2C(=O)CCC3)c(C)n1 (stereo not drawn) 31.6 µM
CCC(=O)Oc1ccc2c(C)c(Cl)c(=O)oc2c1 35.5 µM
C/C(=N\NC(=O)CC#N)c1cc2ccc(O)cc2oc1=O 35.5 µM
